According to PubChem BioAssay (NCI):
Compounds without any hit were thinned out: in the full panel of roughly 83,000, 20% have a hit.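 Results are percent growth after 48 hours of single-concentration exposure. 100 means growth as in untreated cells, lower positive values show inhibition; negative values down to -100 show cell death.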 Active and inactive are the calls of the source. Rule for the calls: active = growth percent below 10; inactive = the rest.

These compounds were tested on SR leukemia (assay: NCI-60 one-dose screen, 48 h (100 = growth as untreated, 0 = no growth, -100 = all killed)). Details: 10 µM unless noted.
In the case of `CC(C)(C)C(=O)OCOP(=O)(NCc1ccccc1)C1CCCN(O)C1=O` (configuration not stated), the growth is reported as 9.38% (active).
For `CCCc1cc(O)c2c3c(c(=O)oc2c1)CN(C)CC3`, the growth was 15.8% (inactive).
In the case of `Nc1c(F)cc(-c2nc3cc(F)ccc3[se]2)cc1F`, the growth is reported as 20.6% (inactive).
With `Clc1ccc(COC(Cn2ccnc2)c2ccc(Cl)cc2Cl)cc1` (configuration not stated) the growth was -25.9% (active).
In the case of `Fc1ccc2c(c1)c(-c1nc(-c3c[nH]c4ncccc34)cs1)cn2CCCCN1CCCCC1`, the growth is reported as -60.2% (active).
For `COc1ccc2nc(NC(=O)COc3cc(/C=C\c4cc(OC)c(OC)c(OC)c4)ccc3OC)sc2c1`, the growth was 28% (inactive).
With `Oc1c(CCl)cc(Cl)cc1CCl` the growth was 101% (inactive).
For `COc1cc([C@@H]2c3cc4c(cc3[C@H](OC(C)=O)[C@H]3COC(=O)[C@H]23)OCO4)cc(OC)c1OC`, the growth was 9.46% (active).
With `CCOC(=S)S[C@H]1C[C@@H]2[C@H](CC[C@]3(C)C(=O)CC[C@@H]23)[C@@]2(C)CCC(=O)C=C12` the growth was 106% (inactive).
`CC1(C)N=C(N)N=C(N)N1c1ccc(CCC(=O)Nc2ccc(S(=O)(=O)F)cc2)c(Cl)c1` was tested, and the growth was 6.43% (active).
`Cc1c2cc(Cl)c3ccccc3c2c[n+]2ccccc12` was tested, and the growth was -11.7% (active).
With `COc1cc(NC(C)CCCNC2CN3CCC2CC3)c2ncccc2c1` (configuration not stated) the growth was 84.9% (inactive).
In the case of `COC(=O)[C@@H](C)C[C@H](Cc1ccccc1)NC(=O)c1csc([C@@H](C[C@H](C(C)C)N(C)C(=O)[C@@H](NC(=O)C23CC(NC(C)=O)(C2)C3)C2CC2)OC(C)=O)n1`, the growth is reported as 29.1% (inactive).
With `CC12CCC3C(CCC4=CC(=O)CCC43CF)C1CCC2=O` (configuration not stated) the growth was 119% (inactive).
With `O=C1OCC2=C1C(c1ccccc1)c1cc3c(cc1N2)OCO3` (configuration not stated) the growth was 8.69% (active).
For `COc1cc(/C=C\c2cc(OC)c(OC)c(OC)c2)cc(N/C=C\C(=O)c2cc(OC)c(OC)c(OC)c2)c1OC`, the growth was -5.44% (active).
For `Cc1ccc(S(=O)(=O)C(Cl)(Cl)Cl)cc1`, the growth was 89.4% (inactive).
In the case of `c1ccc(COc2ccc3[nH]cc(CCN(Cc4ccccc4)Cc4ccccc4)c3c2)cc1`, the growth is reported as 69.5% (inactive).
With `CCOC(=O)c1c(C)n(Cc2ccccc2)c2cc(CN(C)C)c(O)cc12` the growth was 17.8% (inactive).
`Clc1ccc(CSC(Cn2ccnc2)c2ccc(Cl)cc2Cl)cc1` (configuration not stated) was tested, and the growth was 2.95% (active).
In the case of `CCCCCCCCCCCCCCCCCCOc1ccccc1COP(=O)(O)OOCC[N+](C)(C)C`, the growth is reported as -8.81% (active).
For `CC12CCC3C(C=CC4=C(N)C(=O)CCC43C)C1CCC2=O` (configuration not stated), the growth was -18.1% (active).
For `CNC(=O)Oc1ccc(N(C)C)cc1C(C)C`, the growth was 123% (inactive).
With `C=CC[n+]1ccc(-c2cc[n+](CC=C)cc2)cc1` the growth was 93.9% (inactive).
For `CCC1CC(O)c2c(O)c3c(c(O)c2C1O)C(=O)c1cccc(O)c1C3=O` (configuration not stated) (tested in a mixture with another compound), the growth was -0.491% (active).
For `ClC1=C(Cl)C(Cl)(C2(Cl)C(Cl)=C(Cl)C(Cl)=C2Cl)C(Cl)=C1Cl`, the growth was -25.3% (active).
With `O=c1[nH]cc(N(CCCl)CCCl)c(=O)[nH]1` the growth was 10.4% (inactive).
With `Cn1cc(C=O)c2nccnc21` the growth was 105% (inactive).
For `CN1CC(=O)N(O)C1(C)c1cccnc1` (configuration not stated), the growth was 92% (inactive).
With `CC1=C([Te]c2ccc(O)cc2)C(=O)c2ccccc2C1=O` the growth was -14.8% (active).
In the case of `COC(=O)[C@@H](C)C[C@H](Cc1ccccc1)NC(=O)c1csc([C@@H](C[C@H](C(C)C)N(C)C(=O)[C@@H](NC(=O)[C@H]2CCCCN2C)c2ccc(F)cc2)OC(C)=O)n1`, the growth is reported as 6.27% (active).
In the case of `C[C@@H]1O[C@@H](O[C@H]2C[C@@H](O)[C@]3(CO)C4C(CC[C@]3(O)C2)[C@@]2(O)CC[C@H](C3=CC(=O)OC3)[C@@]2(C)C[C@H]4O)[C@H](O)[C@H](O)[C@H]1O` (some centres not stated), the growth is reported as -31.2% (active).
For `CC[C@H](C)[C@H](NC(=O)C12CC(NC(C)=O)(C1)C2)C(=O)N(C)[C@H](C[C@@H](OC(C)=O)c1nc(C(=O)N[C@@H](Cc2ccccc2)C[C@H](C)C(=O)OC)cs1)C(C)C`, the growth was 20.8% (inactive).
For `CC(=O)/C=C/c1ccc2c(c1)OCO2`, the growth was 98.3% (inactive).
In the case of `C[CH2][Sn]([Cl])([Cl])[CH2]C.Oc1ccccc1C=NCCN=Cc1ccccc1O`, the growth is reported as 103% (inactive).
With `CN1CCCCC1C(C)(O)c1ccccc1` (configuration not stated) the growth was 113% (inactive).
With `COc1ccc2c(c1)c(C1(O)CC(CSC#N)OC1=O)cn2C(=O)c1ccc(Cl)cc1` (configuration not stated) the growth was 84.8% (inactive).
